From PubChem BioAssay
This excerpt belongs to a sample that is enriched for hits.
KDM5B inhibitor: Primary screen for KDM5B Histone Demethylases FDH-coupled qHTS; Lysine-specific demethylase 5B (Homo sapiens), Q9UGL1; KDM5B demethylase, FDH-coupled NADH fluorescence (FDH is formaldehyde dehydrogenase); Potency, µM (top dose mostly 57.7 µM), hits mostly inhibitors; 220,000 tested, 2.6% active; active means well fitted inhibition curve with a large enough effect; further: nearly all actives have a fitted effect of over 70% in size
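KDM5BΔAP (200 nM final) in 50 mM HEPES pH 7.5, 0.01% Tween-20 was preincubated 10 min at RT with compound over a concentration range. Substrate mix (H3K4me3 12.5 µM, α-KG 25 µM, Fe²⁺, ascorbate, NAD⁺, FDH) was added, and NADH fluorescence change over 30 min gave dose-response curves.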
A number is an active result; n = inactive.

SMILES	KDM5B inhibitor
Cc1ccccc1OCCNc1ccc([N+](=O)[O-])c2cccnc12	n
O=c1ccc(-c2cccs2)c2n1C[C@H]1C[C@@H]2CN(S(=O)(=O)c2cccc(C(F)(F)F)c2)C1	n
CNc1nc(N2C[C@H]3CN(CCOC)C[C@@]3(C(=O)O)C2)ncc1F	16µM
COc1cccc(CC(=O)N2[C@H]3CC[C@@H]2c2cnc(-c4ccccc4)nc2C3)c1	n
O=C1NC2(CCN(Cc3cccnc3)C2)OCc2ccccc21 (configuration not stated)	n
COc1ccc(CCC(=O)N2[C@H]3CC[C@@H]2c2cnc(-c4ccc(F)cc4)nc2C3)cc1	n
CN(C)CCCN1CCC(=O)C2CCCCC21 (configuration not stated)	n
